39 compounds from the antibiotic and cytotoxicity screens of Wong et al. (2023) can be followed below.

The whole screen tested about 39,000 compounds, of which about 3,300 (8.5%) were called active. What follows is part of a selection rich in actives, with near analogues and random picks from the rest.

The test deals with HepG2. In words: cytotoxicity call (relative viability < 0.9). Conditions: 10 µM.
For `C[C@H]1CN([C@@H](C)CO)C(=O)Cc2cc(NS(=O)(=O)c3cn(C)cn3)ccc2O[C@H]1CN(C)S(=O)(=O)c1ccc(F)cc1`, the cytotoxicity call was “inactive”.

Take `O=C(C[C@@H]1C[C@H]2c3cc(NC(=O)NC4CCCC4)ccc3O[C@H]2[C@H](CO)O1)NCc1ccc(Oc2ccccc2)cc1`: the cytotoxicity call is “inactive”.

As for `Cc1noc(C)c1S(=O)(=O)Nc1ccc2c(c1)CC(=O)N([C@H](C)CO)C[C@H](C)[C@@H](CN(C)Cc1ccccc1)O2`, the cytotoxicity call is “inactive”.

On to `O=C(NCC(=O)N1CCOCC1)c1ccccc1`, for which the cytotoxicity call was “inactive”.

On to `C[C@@H]1CCCCO[C@H](CN(C)Cc2ccc(Cl)c(Cl)c2)[C@@H](C)CN([C@@H](C)CO)C(=O)c2cc(NC(=O)C3CCCCC3)ccc2O1`, for which the cytotoxicity call was “active”.

Regarding `COc1ccc(NC(=O)Nc2ccc3c(c2)C(=O)N([C@@H](C)CO)C[C@H](C)[C@H](CN(C)Cc2ccccc2)OCCCC[C@H](C)O3)cc1`, the cytotoxicity call was “inactive”.

On to `COc1ccc(NC(=O)Nc2cccc3c2O[C@@H](CN(C)Cc2ccc(C(=O)Nc4ccccc4N)cc2)[C@@H](C)CN([C@@H](C)CO)C3=O)cc1`, for which the cytotoxicity call is “inactive”.

As to `CN1CCN(C(=O)C[C@@H]2C=C[C@@H](NC(=O)Cc3ccccn3)[C@H](CO)O2)CC1`, the cytotoxicity call was “inactive”.

On to `CCCCCCCCCCCCCCCC(=O)OCC(NC(=O)C(Cl)Cl)C(O)c1ccc([N+](=O)[O-])cc1` (stereo not given), for which the cytotoxicity call was “inactive”.

In the case of `Cc1cc(C(=O)Nc2cccc3c2O[C@@H](CN(C)C(=O)NC2CCCCC2)[C@H](C)CN([C@@H](C)CO)C3=O)n(C)n1`, the cytotoxicity call is “inactive”.

Regarding `CC(=O)n1cc([C@@H]2C=C(C(=O)N3CCN(C)CC3)O[C@H](OCc3ccc(CO)cc3)C2)c2ccccc21`, the cytotoxicity call was “inactive”.

`C[C@@H]1CN([C@H](C)CO)C(=O)c2cc(NC(=O)CCCCCC(=O)Nc3ccccc3N)ccc2O[C@H]1CN(C)CC1CCCCC1`: the cytotoxicity call was “inactive”.

`C[C@H]1CN([C@@H](C)CO)S(=O)(=O)c2ccc(C#Cc3ccncc3)cc2O[C@H]1CN(C)S(=O)(=O)c1ccccc1`: the cytotoxicity call was “active”.

With `CC(=O)O[C@H]1[C@H](Oc2cc(O)cc(O)c2C(=O)c2cc(O)cc(O)c2)O[C@H](CO)[C@@H](OC(=O)c2ccccc2)[C@@H]1O`, the cytotoxicity call was “inactive”.

In the case of `Cc1noc(C)c1NC(=O)N(C)C[C@@H]1Oc2ccc(NS(=O)(=O)c3ccccc3)cc2C(=O)N([C@H](C)CO)C[C@@H]1C`, the cytotoxicity call was “inactive”.

Consider `Cc1ccc(S(=O)(=O)Nc2ccc3c(c2)C(=O)N([C@@H](C)CO)C[C@@H](C)[C@@H](CN(C)CC2CC2)O3)cc1`, for which the cytotoxicity call was “inactive”.

As to `O=C(CSc1nnc[nH]1)C1CC1`, the cytotoxicity call is “inactive”.

As to `C[C@@H]1CN([C@@H](C)CO)C(=O)Cc2cc(NC(=O)Nc3ccc(C(F)(F)F)cc3)ccc2O[C@H]1CN(C)Cc1ccncc1`, the cytotoxicity call was “inactive”.

On to `O=C(N[C@H]1CC=CC[C@H](CC(=O)N(CCO)Cc2ccccc2)C(=O)N[C@@H](Cc2ccccc2)COC1=O)OCC1c2ccccc2-c2ccccc21`, for which the cytotoxicity call was “active”.

`O=C(O)CN(CCN(CC(=O)O)CC(=O)O)CC(=O)O.[Na+].[Na+]`: the cytotoxicity call is “inactive”.

Regarding `COc1ccc(CN(C)C[C@H]2Oc3ccc(NC(=O)CCCCCC(=O)Nc4ccccc4N)cc3CC(=O)N([C@H](C)CO)C[C@H]2C)cc1`, the cytotoxicity call was “inactive”.

With `C[C@@H]1CN([C@H](C)CO)C(=O)Cc2cc(NS(=O)(=O)c3ccc(Cl)cc3)ccc2O[C@@H]1CN(C)Cc1ccc(Oc2ccccc2)cc1`, the cytotoxicity call is “active”.

Take `COC(=O)C1=C(C)NC(C)=C(C(=O)OCCCN2CCC(c3ccccc3)(c3ccccc3)CC2)[C@H]1c1cccc([N+](=O)[O-])c1`: the cytotoxicity call is “active”.

Consider `Oc1cccc(c1)/C/1=C/2\CC/C(=C(\c3cccc(c3)O)c3ccc([nH]3)/C(=C\3/C=CC(=N3)/C(=C\3/C=CC1=N3)c1cccc(c1)O)c1cccc(c1)O)N2`, for which the cytotoxicity call is “inactive”.

As for `C/C1=C2/[N]([Co+][OH])[C@H]([C@H](CC(N)=O)[C@@]2(C)CCC(=O)NC[C@@H](C)OP(=O)(O)O[C@H]2[C@@H](O)[C@@H](n3cnc4cc(C)c(C)cc43)O[C@@H]2CO)[C@]2(C)N=C(/C(C)=C3N=C(/C=C4N=C1[C@@H](CCC(N)=O)C/4(C)C)[C@@H](CCC(N)=O)[C@]\3(C)CC(N)=O)[C@@H](CCC(N)=O)[C@]2(C)CC(N)=O`, the cytotoxicity call is “active”.

Turning to `N=C(N)NCCCCNC(=N)N`, the cytotoxicity call was “active”.

Consider `C[C@H](CO)N1C[C@H](C)[C@H](CN(C)S(=O)(=O)c2cccs2)Oc2ncc(C#Cc3ccccc3)cc2C1=O`, for which the cytotoxicity call is “inactive”.

`C[C@@H]1CN([C@H](C)CO)C(=O)c2cc(NC(=O)Nc3ccc(F)cc3)ccc2O[C@@H]1CN(C)Cc1ccc(Cl)c(Cl)c1`: the cytotoxicity call was “inactive”.

On to `Cc1noc(C)c1NC(=O)N(C)C[C@H]1Oc2ccc(NS(C)(=O)=O)cc2C(=O)N([C@@H](C)CO)C[C@H]1C`, for which the cytotoxicity call was “inactive”.

As for `CC(C)(C)[S@@](=O)N1Cc2cc(C(=O)N3CCCCC3)nc(-c3cccc(-c4ccccc4F)c3)c2[C@H]1CCO`, the cytotoxicity call is “inactive”.

As to `C[C@@H]1CN([C@@H](C)CO)C(=O)Cc2cc(NC(=O)Nc3cccc4ccccc34)ccc2O[C@H]1CN(C)Cc1ccc(Oc2ccccc2)cc1`, the cytotoxicity call is “inactive”.

On to `CCNC(=S)NCC1CC1`, for which the cytotoxicity call is “inactive”.

As for `C[C@H](CO)N1C[C@H](C)[C@H](CN(C)S(=O)(=O)c2cccc(F)c2)Oc2ncc(Br)cc2C1=O`, the cytotoxicity call was “inactive”.

On to `C[C@@H]1CCCCO[C@H](CN(C)S(=O)(=O)c2ccccc2)[C@@H](C)CN([C@H](C)CO)C(=O)c2cc(NC(=O)NC3CCCCC3)ccc2O1`, for which the cytotoxicity call was “inactive”.

In the case of `C[C@@H]1CCCCO[C@@H](CN(C)S(=O)(=O)c2cccs2)[C@@H](C)CN([C@@H](C)CO)C(=O)c2cc(NC(=O)Nc3ccc(F)cc3)ccc2O1`, the cytotoxicity call is “inactive”.

Take `Cc1ccc(S(=O)(=O)N(C)C[C@@H]2Oc3c(NC(=O)C4CCOCC4)cccc3C(=O)N([C@@H](C)CO)C[C@@H]2C)cc1`: the cytotoxicity call is “inactive”.

Consider `C[C@@H]1CN([C@H](C)CO)C(=O)c2cccc(NC(=O)C3CCCCC3)c2O[C@@H]1CN(C)S(=O)(=O)c1cn(C)cn1`, for which the cytotoxicity call was “inactive”.

Consider `C[C@@H]1CN([C@@H](C)CO)C(=O)Cc2cc(NC(=O)Nc3ccc4c(c3)OCO4)ccc2O[C@H]1CN(C)Cc1ccc(C(F)(F)F)cc1`, for which the cytotoxicity call was “inactive”.

On to `C=CCC[C@H](Cc1ccc(F)cc1)C(=O)OC[C@H](Cc1c[nH]c2ccccc12)NC(=O)[C@H](CC=C)CC(=O)N[C@@H](CO)Cc1ccccc1`, for which the cytotoxicity call is “inactive”.
